From PubChem
Sm TGR block: blocks Schistosoma mansoni thioredoxin glutathione reductase. hit rate 3% among 360,000. AID 485364. purified TGR, DTNB reduction, TNB absorbance 405 nm. Q962Y6. Potency, µM (series often up to 114 µM), without a hit: top-dose activity change, negative = inhibition, hits mostly inhibitors; further: potency means the concentration at half of the fitted maximal effect; nearly all actives have a fitted effect of over 60% in size
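First, TGR (20 nM dispensed) and NADPH were mixed with compound. Second, a 15 min room-temperature incubation followed. Third, further NADPH and then DTNB were added to start the reaction. Finally, TNB absorbance was monitored kinetically.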
Pf growth 96h: inhibits malaria parasite growth, 96 h; P. falciparum luciferase reporter growth, 96 h; Potency, µM (titrated, usually from 28.7 µM), for inactives: at the top dose activity change, negative = inhibition, usual class: inhibitors; hit rate 6.9% among 320,000; further: potency means the concentration at half of the fitted maximal effect
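Two-generation exposure (96 h) targets delayed-death phenotype. Reporter parasites carrying integrated firefly luciferase, in red cells at 2% hematocrit and 0.05% parasitemia final, kept at 37 C, 5% CO2; luminescence loss indicates inhibition.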
HCMV antiviral: human cytomegalovirus inhibition. HFF cells, HCMV-luciferase reporter, 72 h; hits give low values. activity change, negative = inhibition, % at 57.5 µM. hit rate 4.5% among 410,000. AID 1259415; in the data active means activity change below about -60%; inconclusive means no clear call, values can overlap the other calls; inactive means above about -39%
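Compounds were evaluated in HFFs infected with an HCMV luciferase reporter virus (MOI 1 PFU/cell). Luciferase in lysates collected 72 h post infection served as the replication measure.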
FBPA Giardia inh: inhibitors of Giardia lamblia fructose-1,6-bisphosphate aldolase | A8B2U2 | Potency, µM (series often up to 59.6 µM), without a hit: top-dose activity, negative = inhibition, hits mostly inhibitors | purified Giardia FBPA | hit rate 0.71% among 290,000; further: potency means the concentration at half of the fitted maximal effect; nearly all actives have a fitted effect of over 55% in size
Target sequence (A8B2U2 whole entry, looked up): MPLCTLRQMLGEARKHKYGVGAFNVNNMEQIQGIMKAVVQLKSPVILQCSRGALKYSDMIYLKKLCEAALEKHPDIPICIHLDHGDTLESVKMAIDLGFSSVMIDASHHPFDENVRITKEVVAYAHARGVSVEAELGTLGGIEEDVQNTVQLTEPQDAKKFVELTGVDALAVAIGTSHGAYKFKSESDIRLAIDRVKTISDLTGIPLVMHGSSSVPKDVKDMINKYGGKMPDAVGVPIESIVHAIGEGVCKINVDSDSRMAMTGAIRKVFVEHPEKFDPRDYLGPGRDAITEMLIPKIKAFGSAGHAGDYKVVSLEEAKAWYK
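Giardia FBPA (40 nM reagent) was preincubated 10 min at RT with compound (up to 57.5 uM final), then substrate plus GAPDH/TPI/NAD/arsenate coupling system with diaphorase/resazurin was added; resorufin fluorescence (525/598 nm) was read after 20 min.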
Pf growth 48h: P. falciparum growth inhibition at 48 hours (one generation); P. falciparum luciferase growth in erythrocytes, 48 h; AID 504832; Potency, µM (top dose mostly 28.7 µM), for inactives: at the top dose activity change, negative = inhibition, actives largely listed as inhibitors; hit rate 5.9% among 310,000; further: potency means the concentration at half of the fitted maximal effect
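Luminescence readout; reporter = integrated firefly luciferase in P. falciparum. RBC culture at 2% hematocrit, 0.1% parasitemia final, 37 C/5% CO2; decreased signal taken as growth inhibition.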
* marks the source's active call; other numbers are inactive results; ? = inconclusive; . = not tested or not shown; [ ] = dose if it differs, or a comment. An excerpt weighted towards active compounds, which were near 14% of everything screened. Unless noted, the call rests on the fitted dose curve; in most records, active means well fitted curve in the direction sought with a large enough effect; inconclusive means small, poorly fitted or top-dose-only effect, or another doubt; inactive means no such curve, though single readings can be large; an effect the other way counts as inactive or inconclusive. On the % scale 0 is the no-effect control and ±100 the full control effect.

SMILES	Sm TGR block	Pf growth 96h	HCMV antiviral	FBPA Giardia inh	Pf growth 48h
CCN(Cc1cc(OC)c(OC)c(OC)c1)S(=O)(=O)c1ccccc1Br	.	.	-6	.	.
CCOC(=O)C1CCN(C(=O)CCN2C(=O)C3C4C=CC(C4)C3C2=O)CC1 (centres undefined)	-9%	5.2µM*	36	4%	28%
CC(C)=CCc1cc([C@@H]2COc3c(ccc4c3C=CC(C)(C)O4)C2)c(O)cc1O	.	.	-106*	.	.
CCC(=O)Nc1ccc(C(=O)OCc2ccccc2)cc1	11%	8%	-15	11%	17%
O=C(NC1CCCC1)C(c1ccccc1)N(C(=O)c1ccno1)c1ccccc1 (centres undefined)	-1%	7.4µM*	-11	0%	-15%
CC(=O)O[C@H]1C2=CO[C@H](C)[C@H]3[C@H]4C5=C([C@H](O)[C@H]6O[C@@H]6C5=O)[C@H](O[C@H]4C)[C@@]23C(=O)[C@H]2O[C@@H]21	.	.	.	-1%[12.9 µM]	.
CNCc1ccccc1OCc1ccc(F)cc1	-1%	18%	10	2%	-6%
CC(C)CN(C(=O)CCc1ccccc1Cl)c1c(N)n(Cc2ccccc2)c(=O)[nH]c1=O	2%	?	-14	.	?
CC(=O)n1cc([C@@H]2C=C(C(=O)N3CCN(Cc4ccccc4)CC3)O[C@H](OCc3ccc(CO)cc3)C2)c2ccccc21	25µM*	3.3µM*	-74*	-24%	0.93µM*
CSc1cccc(NC(=O)c2ccc(CN3CCc4ccccc4C3)cc2)c1	-9%	3%	-61*	?	4.1µM*
CCC(=O)N1CC2(CN(C(=O)NC(C)C)C2)c2c(n(C)c3cc(OC)ccc23)[C@H]1CO	.	.	15	.	.
COc1ccccc1C(=O)NC(=O)COC(=O)CN1C(=O)NC(C)(C)C1=O	4%	30%	-10	.	10%
CC1(C)CC(=O)C(=CN2CCOCC2)C(=O)C1	7.1µM*	?	-8	1%	27%
COc1ccc(S(=O)(=O)N2CCOCC2)cc1NC(=O)c1cc(=O)[nH]c2ccccc12	16%	?	10	.	-29%
O=C1S/C(=C\C=C\c2ccco2)C(=O)N1c1ccc(O)cc1	?	31%	?	?	112%
CCOC(=O)c1c(C)oc2nc(C)nc(NCCCN3CCN(c4cc(Cl)ccc4C)CC3)c12	3%	.	4	.	.
COc1cc(CN2CCN(C(=O)c3ccc(-c4ccccc4)cc3)CC2)cc(OC)c1OC	1%	-4%	72	3%	14%
Cc1cccn2c(CNCCc3ccccn3)c(C(=O)N3CCOCC3)nc12	?	13µM*	27	-15%	?
Cc1nn(-c2ccccc2)c(-c2ccccc2)c1C(=O)O	-26%	?	-67*	1%	14%
CC(C)(C)c1ccc(-c2csc(NNC3=NCCCCC3)n2)cc1	20%	.	-5	?	10µM*
CC[C@]1(O)CC(O[C@@H]2CC(N(C)C)C(O)C(C)O2)c2c(cc3c(c2O)C(=O)c2c(O)ccc(O)c2C3=O)C1C(=O)OC (some centres undefined)	.	.	.	-29%	.
CC1=C(C(=O)Nc2cc(C(=O)N3CCC(C)CC3)ccc2C)SCCO1	-5%	?	-63*	.	11%
Cc1cccc(-n2c(=O)c3c(c4cc(C)ccc4n3C)n(CC(=O)Nc3ccc(C)c(C)c3)c2=O)c1	1%	.	3	.	.
CN(C)/C=C/C(=O)c1ccc2noc(-c3cccc(F)c3)c2c1	-18%	?	?	-2%	-11%
Nc1c(-c2ccc(F)c(F)c2)nc2ncccn12	.	.	-19	.	.
Cn1cc([N+](=O)[O-])c(C(=O)Nc2ccn(C34CC5CC(CC(C5)C3)C4)n2)n1	1%	-14%	-95*	0%	0%
Cc1cc(C)c(S(=O)(=O)N[C@H]2CC[C@@]34CCCN3C(=O)CCC[C@H]4[C@H]2C)c(C)c1	.	.	19	.	.
